We go through 9 molecules from ChEMBL document CHEMBL1157539, “Thousands of chemical starting points for antimalarial lead identification” (Nature, 2010).

This assay concerns HepG2. In words: GSK_TCMDC: Percent inhibition of human HepG2 cell line. Test compounds present at 10uM. Format: functional.
On to `COc1cccc(NC(=O)Nc2ccc(Nc3nc(C)cc(N4CCCC4)n3)cc2)c1`, for which the Inhibition is 28%. With `O=C(NC1CCN(c2ccnc3cc(Cl)ccc23)C1)c1ccc(C(F)(F)F)cc1.O=C(O)C(F)(F)F` (centres undefined), the Inhibition came to 37%.

For the molecule `CCCNCc1ccc(-c2ccc(CN(CCOC)C(=O)c3ccccc3)cc2)nc1.O=C(O)C(F)(F)F`, the Inhibition came to 16%. Next, `COc1ccc(C(=O)Nc2nonc2-c2ccc(OC)c(OC)c2)cc1Cl`: 6%; `O=C(NCCN1CCCCC1)c1cccc(Nc2nccc(Nc3ccc(Oc4ccccc4)cc3)n2)c1`: 50%; `Cc1cc(NC(=O)Nc2ccc3ccn(C)c3c2)c2ccccc2n1`: 11%. Next, `Cc1nc2ccc(F)cc2n1C1CCN(C(=O)Cc2ccc(F)c(F)c2)CC1`: 2%; `CC(C)[C@H](NC(=O)c1ccc(O)c(-c2cccc(C(F)(F)F)c2)c1)C(=O)NCCN1CCCCC1`: 3%. Next, `CCCCc1cc(NCC)nc(Nc2cccc(OC)c2)n1`: 9%.
